Test [1] in a line: ACEA_ER_AUC_viability: ACEA Biosciences xCELLigence Real-Time Cell Analysis on Estrogen Receptor Agonism for Viability (AID 2283782).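 Note: continuous compound exposure with impedance area under curve over 80 h; hit means loss of impedance signal meaning reduced cell growth or viability.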 The essentials:
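T47D cells preconditioned in phenol red-free RPMI with charcoal-stripped FBS, then dosed with 8-point 1:4 series from 100 uM (up to 0.5% DMSO). Impedance monitored up to ~80 h; area-under-curve loss versus DMSO taken as viability.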

Test [2] relates to frog Estrogen Receptor (ESR1), gene 398734. The test is described as follows: ATG_frER1_XSP1: Attagene TRANS-FACTORIAL Multi-Species (XSP1) HepG2 Assay for frog Estrogen Receptor (ESR1) (AID 2283777). The essentials:
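HepG2 cells transiently transfected with frog ER–GAL4 chimera and GAL4-UAS reporter, with 3 nM 6-alpha-fluorotestosterone present; 24 h dosing, reporter mRNA quantified by RT-PCR and capillary electrophoresis, gain of signal versus DMSO.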

The test system of test [3] is zebrafish Estrogen Receptor (ESR2A), gene 317734. Briefly: ATG_zfER2a_XSP1: Attagene TRANS-FACTORIAL Multi-Species (XSP1) HepG2 Assay for zebrafish Estrogen Receptor (ESR2A) (AID 2283778). The essentials: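 HepG2 cells transiently transfected with GAL4-UAS reporter units driven by a zebrafish ESR2A–Gal4 chimera; 24 h compound exposure with 3 nM 6-alpha-fluorotestosterone present. Reporter mRNA measured by RT-PCR with fluorescent capillary electrophoresis, fitted positive versus DMSO.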

Test [4] addresses chicken Estrogen Receptor (ESR1), ESR1 (gene 396099) (UniProt P06212). The test is described as follows: ATG_chERa_XSP1: Attagene TRANS-FACTORIAL Multi-Species (XSP1) HepG2 Assay for chicken Estrogen Receptor (ESR1) (AID 2283779). The essentials:
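HepG2 cells transiently transfected with GAL4-UAS reporter units for chimeric chicken ERα-Gal4, dosed 24 h with 3 nM 6-alpha-fluorotestosterone present. Reporter mRNA by RT-PCR and capillary electrophoresis; gain-of-signal fit versus DMSO.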

Test [5] has as its target Estrogen receptor (Homo sapiens) (UniProt P03372). The test is described as follows: ATG_hERa_XSP1: Attagene TRANS-FACTORIAL Multi-Species (XSP1) HepG2 Assay for human Estrogen Receptor (ESR1) (AID 2283780). The essentials:
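HepG2 cells transiently transfected with GAL4-UAS reporter units and chimeric NR-Gal4 constructs; 24 h after dosing, reporter mRNA quantified by RT-PCR and capillary electrophoresis. Medium contained 3 nM 6-alpha-fluorotestosterone; activity fitted as gain-of-signal versus DMSO.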

In test [6] the test system is turtle Estrogen Receptor (ESR1), gene 101933533. The test is described as follows: ATG_trERa_XSP1: Attagene TRANS-FACTORIAL Multi-Species (XSP1) HepG2 Assay for turtle Estrogen Receptor (ESR1) (AID 2283781). The essentials:
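Turtle ERa as a GAL4 chimera in transiently transfected HepG2 cells; reporter mRNA quantified 24 h after dosing by RT-PCR and capillary electrophoresis. 3 nM 6-alpha-fluorotestosterone present; gain of signal versus DMSO.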

A short description of test [7]: STM_H9_NormalizedViability: Cytotoxicity Assessment at 120 hours in the Stemina devTOX quickPredict H9 human embryonic stem cell (hESC)-based Assay (AID 2283784). The essentials:
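Pluripotent H9 hESCs were exposed, with chemical and media replaced every 24 h. Viability was read by CellTiter-Fluor fluorescence, background-corrected and normalized to the 0.1% DMSO neutral control per plate. Loss of signal was fitted.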

In test [8] the test system is turtle Androgen Receptor (AR), gene 101947425. Briefly: ATG_trAR_XSP1: Attagene TRANS-FACTORIAL Multi-Species (XSP1) HepG2 Assay for turtle Androgen Receptor (AR) (AID 2283786). The essentials:
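HepG2 cells transiently transfected with a turtle AR–GAL4 chimera and GAL4-UAS reporter, co-treated with 3 nM 6-alpha-fluorotestosterone for partial stimulation. Reporter mRNA is quantified at 24 h by RT-PCR and capillary electrophoresis, gain-of-signal versus DMSO.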

For a further test, the target named is AR (gene 367) (UniProt P10275). Briefly: ACEA_AR_agonist_80hr: ACEA Biosciences xCELLigence Real-Time Cell Analysis on Androgen Receptor Agonism for Proliferation (AID 2283783).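 Note: hits increase impedance growth signal above DMSO baseline.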 The essentials: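 Proliferation of 22Rv1 prostate cancer cells tracked by electrical impedance, endpoint taken at 80 hours after dosing. Eight-point 1:4 dilutions from 100 uM maximum final, duplicate; testosterone and MG132 as positive controls, assay media as negative.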

Test [9] concerns the target human Androgen Receptor (AR), AR (gene 367) (UniProt P10275). The test is described as follows: ATG_hAR_XSP1: Attagene TRANS-FACTORIAL Multi-Species (XSP1) HepG2 Assay for human Androgen Receptor (AR) (AID 2283785). As for the experimental part: ATG_XSP1_multi-species_TRANS is a cell-based, multiplexed assay created by modifying the existing Attagene TRANS-FACTORIAL system to include a panel of nuclear receptors from some or all the following species: human (Homo sapiens), mouse (Mus musculus), frog (Xenopus laevis), zebrafish (Danio rerio), chicken (Gallus gallus), and turtle (Chrysemys picta). The ECOTOX-FACTORIAL format uses HepG2, a human liver cell line, with measurements taken at 24 hours after chemical dosing in a 24-well plate. Xsp1 included 3 nM 6-alpha-fluorotestosterone to partially stimulate the androgen receptor.ATG_hAR_XSP1 is one of 29 assay components measured or calculated from the ATG_XSP1_multi-species_TRANS assay. It is designed to make measurements of mRNA induction, a form of inducible reporter, as detected with fluorescence intensity signals by Reverse transcription polymerase chain reaction (RT-PCR) and Capillary electrophoresis technology.The assay endpoint ATG_hAR_XSP1 was analyzed in the positive analysis fitting direction relative to DMSO as the negative control and baseline of activity. […] Furthermore, this assay endpoint can be referred to as a primary readout, because this assay has produced multiple assay endpoints where this one serves a reporter gene function. […]

Molecules are shown by their SMILES. Where “and” joins values, the source holds several entries; their conditions need not be identical. Identical values can stand only once. Results filed as inconclusive are left out. A structure can be active in one record and inactive in another. Calls of active or inactive are those of the source. Rule for the calls: active = hit-call score of the fitted dose curve at least 0.9, where 1 is the maximum; inconclusive = response in the unintended direction; inactive = score below 0.9.

chicken Estrogen Receptor (ESR1), ESR1 (gene 396099), sequence (P06212 whole entry, looked up, the tested form may be a part): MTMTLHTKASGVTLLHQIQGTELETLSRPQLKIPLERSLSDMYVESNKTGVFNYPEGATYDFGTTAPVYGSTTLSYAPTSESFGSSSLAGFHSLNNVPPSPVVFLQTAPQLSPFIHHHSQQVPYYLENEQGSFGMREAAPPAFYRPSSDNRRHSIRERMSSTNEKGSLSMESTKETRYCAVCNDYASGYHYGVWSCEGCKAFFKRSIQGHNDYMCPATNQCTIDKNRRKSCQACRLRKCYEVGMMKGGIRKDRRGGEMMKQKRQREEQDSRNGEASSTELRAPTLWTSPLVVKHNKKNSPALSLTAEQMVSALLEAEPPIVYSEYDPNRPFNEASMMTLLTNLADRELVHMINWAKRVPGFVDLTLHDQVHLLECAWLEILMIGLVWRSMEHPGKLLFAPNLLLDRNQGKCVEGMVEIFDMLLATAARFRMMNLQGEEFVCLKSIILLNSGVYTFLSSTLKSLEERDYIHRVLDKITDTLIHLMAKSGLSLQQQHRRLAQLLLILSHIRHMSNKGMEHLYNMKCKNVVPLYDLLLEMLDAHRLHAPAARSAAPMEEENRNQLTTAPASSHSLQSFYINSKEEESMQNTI
Estrogen receptor (Homo sapiens), sequence (P03372 whole entry, looked up, the tested form may be a part): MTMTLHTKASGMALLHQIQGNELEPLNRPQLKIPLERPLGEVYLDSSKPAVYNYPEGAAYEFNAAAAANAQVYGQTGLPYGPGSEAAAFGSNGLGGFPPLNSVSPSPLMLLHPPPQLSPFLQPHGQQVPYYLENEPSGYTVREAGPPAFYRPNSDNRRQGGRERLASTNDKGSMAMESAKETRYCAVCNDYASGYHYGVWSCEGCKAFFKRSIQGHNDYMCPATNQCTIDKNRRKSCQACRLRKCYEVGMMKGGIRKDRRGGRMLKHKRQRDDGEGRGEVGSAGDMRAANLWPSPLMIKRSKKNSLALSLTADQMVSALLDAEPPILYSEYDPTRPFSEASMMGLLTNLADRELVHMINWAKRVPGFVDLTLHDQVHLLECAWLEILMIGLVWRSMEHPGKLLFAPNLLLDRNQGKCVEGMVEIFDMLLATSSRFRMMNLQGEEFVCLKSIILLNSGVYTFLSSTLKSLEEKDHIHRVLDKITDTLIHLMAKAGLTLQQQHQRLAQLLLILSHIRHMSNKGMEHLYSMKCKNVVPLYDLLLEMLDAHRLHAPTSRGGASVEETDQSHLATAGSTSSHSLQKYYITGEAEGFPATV
AR (gene 367), sequence (P10275 whole entry, looked up): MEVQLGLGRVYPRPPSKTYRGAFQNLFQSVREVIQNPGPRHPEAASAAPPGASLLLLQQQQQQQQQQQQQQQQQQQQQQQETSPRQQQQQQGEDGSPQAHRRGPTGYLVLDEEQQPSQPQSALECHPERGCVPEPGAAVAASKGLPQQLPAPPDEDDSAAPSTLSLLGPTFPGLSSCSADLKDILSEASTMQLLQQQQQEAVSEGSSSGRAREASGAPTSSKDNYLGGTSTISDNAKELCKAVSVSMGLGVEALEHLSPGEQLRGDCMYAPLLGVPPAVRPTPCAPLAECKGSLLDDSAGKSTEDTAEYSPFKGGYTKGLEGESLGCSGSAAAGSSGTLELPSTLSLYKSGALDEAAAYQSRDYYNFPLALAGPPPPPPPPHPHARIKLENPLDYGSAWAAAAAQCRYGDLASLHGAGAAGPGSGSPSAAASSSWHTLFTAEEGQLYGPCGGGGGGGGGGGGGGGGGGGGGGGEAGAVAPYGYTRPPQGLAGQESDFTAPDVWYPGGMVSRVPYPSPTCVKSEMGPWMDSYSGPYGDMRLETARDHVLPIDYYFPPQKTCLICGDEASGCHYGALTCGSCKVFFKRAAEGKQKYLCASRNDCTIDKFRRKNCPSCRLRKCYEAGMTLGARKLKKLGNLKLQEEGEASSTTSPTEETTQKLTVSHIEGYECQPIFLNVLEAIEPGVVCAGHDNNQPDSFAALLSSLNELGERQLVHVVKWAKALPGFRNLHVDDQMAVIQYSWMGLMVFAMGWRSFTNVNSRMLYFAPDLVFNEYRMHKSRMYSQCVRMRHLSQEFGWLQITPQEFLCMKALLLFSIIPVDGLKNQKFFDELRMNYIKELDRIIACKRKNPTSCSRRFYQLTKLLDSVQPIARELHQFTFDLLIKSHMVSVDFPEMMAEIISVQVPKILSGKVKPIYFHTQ
human Androgen Receptor (AR), AR (gene 367), sequence (P10275 whole entry, looked up): as above

In general, AC50 refers to the concentration at which the activity in the assay is half-maximal. On to `Oc1ccccc1-c1ccccc1`, for which, in test [1], the AC50 is 78 µM (active).
As for `CC(C)(C)c1ccc(CSc2cnn(C(C)(C)C)c(=O)c2Cl)cc1`, the outcome in test [2], in [3], in test [4], in [5], in [6] and in [8] was inactive. Moreover, the AC50 in test [7] is 0.12 µM (active).
With `O=C(O)c1nc(Cl)ccc1Cl`, in test [1], the compound was classed as inactive.
The same measure, in the same setting: as for `CNC(=S)S`, the entry is “inactive”.
Take `CCCCNC(=O)n1c(NC(=O)OC)nc2ccccc21`: the AC50 in test [1] was 18.1 µM (active); in test [7], 7.21 µM (active). For the same compound, the call with AR (gene 367) was inactive.
`N#Cc1nn(-c2c(Cl)cc(C(F)(F)F)cc2Cl)c(N)c1S(=O)C(F)(F)F` (centres undefined): the AC50 in [1] is 83.3 µM (active); in test [7], 66.1 µM (active).
As for `CS/C(C)=N/OC(=O)N(C)SN(C)C(=O)O/N=C(\C)SC`, the AC50 in [1] was 24.8 µM (active). In the test with AR (gene 367), the compound was classed as inactive.
`CC1COC(Cn2cncn2)(c2ccc(Oc3ccc(Cl)cc3)cc2Cl)O1` (centres undefined): the AC50 in test [1] is 83.2 µM (active); in [7], 6.39 µM (active).
With `C=CCC1=C(C)[C@@H](OC(=O)[C@@H]2[C@@H](C=C(C)C)C2(C)C)CC1=O`, the AC50 in [1] is 89.8 µM (active). The result in test [7] was inactive.
As for `CCOC(=O)CC(SP(=S)(OC)OC)C(=O)OCC` (centres undefined), in [7], the AC50 is 78.9 µM (active).
On to `CCc1nn(C)c(C(=O)NCc2ccc(C(C)(C)C)cc2)c1Cl`, for which the result in test [1] was inactive. Moreover, the half-maximal activity concentration (AC50) in [7] is 2.12 µM (active).
As for `CN(C)C(=S)SSC(=S)N(C)C`, the AC50 in [1] was 91 µM (active); in test [7], 50 µM (active). Further, in the test with AR (gene 367), the compound was called inactive.
Consider `OC(c1ccc(Cl)cc1)(c1cncnc1)c1ccccc1Cl` (centres undefined), for which the AC50 is 4.49 µM (active) in test [3], 2.36 µM (active) in test [4], 2.22 µM (active) in test [5] and 2.12 µM (active) in test [6]. Also, the outcome in [1] and in test [7] was inactive.
For `CCCN(CCC)c1c([N+](=O)[O-])cc(S(N)(=O)=O)cc1[N+](=O)[O-]`, the half-maximal activity concentration (AC50) was 12.7 µM (active) in [2]; 33.4 µM (active) in [3]; 16.2 µM (active) in [4]; 13.2 µM (active) in test [5]; 33.4 µM (active) in test [6]; 24 µM (active) and 82.5 µM (active) and 21.4 µM (active) in test [1]. The outcome in test [1] and in test [8] was inactive.
For `Cc1ccc(-c2c(Cl)nc(C#N)n2S(=O)(=O)N(C)C)cc1`, in the test with AR (gene 367), the outcome was inactive.
For `COc1ccc(C(c2ccc(OC)cc2)C(Cl)(Cl)Cl)cc1`, the AC50 in test [2] is 0.368 µM (active); in test [4] it was 1.97 µM (active); in test [5] it was 0.821 µM (active); in [6] it was 1.32 µM (active); in test [1], 88.6 µM (active). Besides, the call in test [3] was inactive.
As to `N#Cc1cc(Br)c(O)c(Br)c1`, the result in the test with AR (gene 367) was inactive.
As for `CCCCOC(=O)c1ccccc1C(=O)OCCCC`, the call in [2], in test [6] and in test [1] was inactive. Also, the AC50 in [4] was 26.7 µM (active); in test [5], 19.9 µM (active); in test [1], 78.3 µM (active); in test [7], 50 µM (active).
In the case of `CCNc1nc(Cl)nc(NC(C)C)n1`, the outcome in [1] and in [7] was inactive.
As for `CO/C=C(/C(=O)OC)c1ccccc1Oc1cc(Oc2ccccc2C#N)ncn1`, the outcome (in test [4]; in test [5]; in [6]; in the test with AR (gene 367); in test [7]; in [9]) was inactive.

Source of the values: PubChem BioAssay (EPA / NIEHS).
